Measurements taken from PubChem BioAssay AID449762 (Southern Research Specialized Biocontainment Screening …, 2010).
Hit rate of the full screen: of about 330,000 compounds, about 1,900 (0.58%) were called active. Inconclusive results (about 4%) are left out. Only a sample is shown. Results with a measured potency or affinity are listed apart. A number with no mark means an inactive call. No stated cut-off is given here; in the data, inconclusive means inhibition above about 70% without an active follow-up result; inactive means below that.

Assay: M. tuberculosis growth inhibition, HTS (AID 449762);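 further: bacterial growth assessed after seven days of incubation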
Conditions: M. tuberculosis H37Rv growth inhibition, 7H9 media; at 25 µM; active compounds read high

Row | Compound | inhibition
1 | COc1ccc(NC(=O)c2ccc(-n3cccn3)nc2)cc1 | -16.3%
2 | CCOC(=O)C(C)Sc1ncc(OC)c(Sc2ccc(Cl)cc2)n1 (stereo unspecified) | 2.61%
3 | CCOc1ccc(NC(=O)c2ccc(OC)cc2)cc1 | -11.8%
4 | CCOC(=O)CSc1ncc(OC)c(Sc2ccc(Cl)cc2)n1 | 0.98%
5 | CC1Cc2ccccc2N1C(=O)CN(C)CC(=O)Nc1ccc(F)cc1 (stereo unspecified) | -2.83%
6 | CC(=O)c1cccc(N(C(=O)c2ccco2)C(C(=O)NC2CCCC2)c2ccccc2F)c1 (stereo unspecified) | 3.81%
7 | CCCCn1c(N)c(N(CCC(C)C)C(=O)C2CCN(C(=O)c3ccccc3C)CC2)c(=O)[nH]c1=O | -4.26%
8 | COc1cc(NC(=O)C2CCCN(S(=O)(=O)c3ccc4[nH]c(=O)ccc4c3)C2)cc(OC)c1 (stereo unspecified) | -0.31%
9 | NC(=O)c1cc([N+](=O)[O-])ccc1NCc1cccnc1 | -8.59%
10 | CCOC(=O)c1ccccc1C(=O)OCC | 7.16%
11 | Cc1ccc(NC2=C(N3CCCCC3)C(=O)c3ccccc3C2=O)cc1 | -7.72%
12 | O=C1C(Nc2ccccc2)=C(N2CCCCC2)C(=O)c2ccccc21 | 30.1%
13 | Cc1ccc(CN(C(=O)c2ccco2)C2CCS(=O)(=O)C2)cc1 (stereo unspecified) | -3.45%
14 | CCCN1C(=O)C2(OCCO2)c2cc(Cl)ccc21 | 3.45%
15 | CN(C)c1ccc(N=Nc2ccccc2C(=O)OCC(=O)N2CCCCCC2)cc1 | 11.9%
16 | COC(=O)c1ccccc1NC(=O)COC(=O)c1ccccc1N=Nc1ccc(N(C)C)cc1 | 5.14%
17 | Clc1ccc(-c2cn3c(n2)SCC3)cc1 | 9.61%
18 | CCSc1ncc(/C=N/Nc2ccc([N+](=O)[O-])cc2)n1C | -1.1%
19 | CCSc1ncc(/C=N/Nc2ccc(F)cc2)n1C | -4.38%
20 | Cc1cc(C(=O)NNC(=O)c2cccc(C(F)(F)F)c2)no1 | -7.27%
21 | CCOc1ccc(C(=O)NC(C)(C)CC)cc1 | 26.1%

Row | Compound | inhibition
22 | CCCOc1ccc(C(=O)CCN2CCCCC2)cc1 | 23.5%
23 | CCOc1ccc(C(=O)CCN2CCCCC2)cc1 | 42.5%
24 | Cc1ccc(-c2nc(S(=O)(=O)c3ccc(C)cc3)c(SCC(=O)NCC3CCCO3)o2)cc1 (stereo unspecified) | 8.98%
25 | CC(=O)c1ccc(NC(=O)CCc2nc3sc4c(c3c(=O)[nH]2)CCCC4)cc1 | 16.8%
26 | CC(C)OC(=O)c1ccc(NC(=O)c2cncc(Br)c2)cc1 | 33%
27 | CCn1cc(Br)c(C(=O)Nc2ccc(OC)cc2)n1 | -0.58%
28 | CCn1cc(Br)c(C(=O)NC(=S)Nc2ccc(C(=O)OC)cc2)n1 | 9.85%
29 | COc1ccc(NC(=S)NC(=O)c2cncc(Br)c2)cc1 | -11.5%
30 | CN1CCN(CCc2nc3cc(NC(=O)c4ccco4)ccc3n2C)CC1 | 3.05%
31 | O=S(=O)(NCCc1cn2ccccc2n1)c1ccc(F)c(C(F)(F)F)c1 | -2.32%
32 | CCCOc1ccc(OCCn2nc(C(=O)O)c3ccccc3c2=O)cc1 | 1.16%
33 | O=c1[nH]c(=O)n(Cc2ccc(Oc3ccccc3)cc2)cc1Br | 2.82%
34 | CCc1nnc(NC(=O)CN2CCN(c3ccccc3F)CC2)s1 | 5.55%
35 | CC(C)C(=O)NNC(=O)CN1CCN(c2nc(-c3ccccc3)cs2)CC1 | -10.4%
36 | CC(=O)Nc1cccc(C(=O)N2CCN(Cc3ccccc3)CC2)c1 | -9.84%
37 | COc1ccc(C(CC(=O)c2ccc(C)cc2)Nc2ccc([N+](=O)[O-])cc2)cc1 (stereo unspecified) | 14.3%
38 | CC(=O)NC(CC(=O)c1ccc([N+](=O)[O-])cc1)C(Cl)(Cl)Cl (stereo unspecified) | 13.4%
39 | Cc1ccc(NCC(=O)c2ccc([N+](=O)[O-])cc2)cc1 | 8.11%
40 | CC(C)CC(=O)NC(Nc1ccc([N+](=O)[O-])cc1)C(Cl)(Cl)Cl (stereo unspecified) | 4.27%
41 | OC(COc1ccc(Br)cc1)Cn1ccnc1 (stereo unspecified) | -0.05%
42 | O=C(NN1CCOCC1)c1ccc(Cl)s1 | -0.84%

Row | Compound | inhibition
43 | O=C(COC(=O)C1CCC1)Nc1ncc(Cl)cc1Cl | -10.9%
44 | COc1ccc(N2CCN(c3ccc(NC(=O)C4CCCCC4)cc3C#N)CC2)cc1 | 7.01%
45 | Clc1ccc(CNc2ccc(CNc3ncn[nH]3)cc2)cc1 | 2.69%
46 | Cc1cc(C)nc(Nc2ncn[nH]2)n1 | 6.87%
47 | CC1C(=O)N2CCCc3cc(NC(=O)C(=O)NCCc4ccc(F)cc4)cc1c32 (stereo unspecified) | 39.4%
48 | CC(C)c1nnc(NC(=O)CCC(=O)N2CCN(c3ccc(F)cc3)CC2)s1 | 6.66%
49 | CC(C)c1nnc(NC(=O)CCC(=O)N2CCN(c3cccc(Cl)c3)CC2)s1 | 25.5%
50 | Cc1[nH]ncc1N=Cc1ccc([N+](=O)[O-])cc1 | 1.43%
51 | CCOc1ccc(C(=O)CCC(=O)NCC(=O)Nc2c(C)cccc2C)cc1 | 3.97%
52 | O=C1CSC2(C(=O)N3CCCc4cccc2c43)N1c1cccc(C(F)(F)F)c1 (stereo unspecified) | -2.03%
53 | O=S(=O)(c1ccc(N2CC=C(c3ccccc3)CC2)nc1)N1CCCC1 | -10.8%
54 | N=C1C(c2nc3ccccc3s2)=C(O)CN1NC(=O)c1c[nH]c2ccccc12 | -0.06%
55 | N=C1C(c2nc3ccccc3[nH]2)=C(O)CN1NC(=O)COc1cccc(F)c1 | -2.89%
56 | CCN(CC)S(=O)(=O)c1ccc2c(c1)N(CC(=O)N1CCCC1)C(=O)CO2 | -1.21%
57 | O=c1oc2ccccc2cc1-c1nc(-c2ccccc2)no1 | 23.8%
58 | Cc1cccc(-c2noc(-c3cc4ccccc4oc3=O)n2)c1 | -1.72%
59 | COC(=O)c1cn(-c2ccccc2)nc1-c1ccc(OC)c(OC)c1 | 3.81%
60 | CC(C)Oc1ccc(C(=O)Nc2ccc(N3CCN(C(=O)c4ccco4)CC3)cc2)cc1 | 0.01%
61 | O=C(Nc1ccc(OCc2ccccc2)cc1)c1cccs1 | -4.87%
